Results filed as inconclusive are left out. Entries that show only a call come without a potency. Active and inactive are the calls of the source. Calls come from the whole dose curve; as a rule, active = well fitted curve in the direction sought with a large enough effect; inconclusive = small, poorly fitted or top-dose-only effect, or another doubt; inactive = no such curve, though single readings can be large; an effect the other way counts as inactive or inconclusive.
Target: DNA repair nuclease/redox regulator APEX1 (Homo sapiens) (UniProt P27695)
Assay: qHTS Validation Assay for Inhibitors of the Human Apurinic/apyrimidinic Endonuclease 1 (APE1) (AID 1705;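 note: TAMRA fluorescence gain over two minutes as APE1 cuts a quenched THF abasic duplex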)
Details: purified APE1 endonuclease activity, fluorescence, titration; series mostly up to 57.1 µM
Method in brief: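 Read-out: TAMRA fluorescence (525 nm ex, 598 nm em) from cleavage of a quenched THF abasic-site duplex, 50 nM final; activity taken as intensity change between third and first of three reads 60 s apart.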

DNA repair nuclease/redox regulator APEX1 (Homo sapiens), sequence (P27695 whole entry, looked up): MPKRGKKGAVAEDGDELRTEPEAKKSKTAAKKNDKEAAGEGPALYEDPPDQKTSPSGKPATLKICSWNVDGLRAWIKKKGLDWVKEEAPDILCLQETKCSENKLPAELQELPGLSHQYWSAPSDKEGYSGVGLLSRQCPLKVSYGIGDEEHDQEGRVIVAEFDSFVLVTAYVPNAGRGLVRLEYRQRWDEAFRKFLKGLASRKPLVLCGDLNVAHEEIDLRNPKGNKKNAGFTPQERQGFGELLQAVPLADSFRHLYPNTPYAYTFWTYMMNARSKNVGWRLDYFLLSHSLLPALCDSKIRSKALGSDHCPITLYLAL

Structure (SMILES)	Potency
O=c1[nH]c2cc(Cl)c(Cl)cc2[nH]c1=O	inactive
Oc1ccc(C2CNCc3sccc32)cc1O (stereo unspecified)	inactive
O=S(=O)(c1cccc2c(I)cccc12)N1CCCNCC1	inactive
C=CC(N)CCC(=O)O (stereo unspecified)	inactive
O=C(c1cc(O)c(O)c([N+](=O)[O-])c1)c1ccccc1F	inactive
NC(CCCP(=O)(O)O)C(=O)O (stereo unspecified)	inactive
Fc1cccc(/C=N/N=C/c2cccc(F)c2)c1	inactive
Cn1c(=O)c2[nH]c(-c3ccccc3)nc2n(C)c1=O	inactive
CN1C2CCC1CC(OC(=O)C(O)c1ccccc1)C2 (stereo unspecified)	inactive
O=c1[nH]c2ccccc2n1CCCN1CCN(C(c2ccccc2)c2ccccc2)CC1	inactive
CCCCCCCCCCCCCCCCCC(=O)NCC(COP(=O)([O-])OCC[N+](C)(C)C)OCC (stereo unspecified)	inactive
COc1cc2nc(N3CCN(C(=O)OCc4ccccc4)C(C(=O)NC(C)(C)C)C3)nc(N)c2cc1OC (stereo unspecified)	inactive
O=C(O)c1cc(=O)c2c(Cl)cc(Cl)cc2[nH]1	inactive
NCCSSCCN	inactive
CCCN(CC1CC1)c1nc(C)nc(Nc2c(Cl)cc(Cl)cc2Cl)c1Cl	inactive
OC[C@H]1O[C@@H](n2cnc3c(NC4CCCCC4)ncnc32)[C@H](O)[C@@H]1O	inactive
CN1CCC[C@H]1c1cccnc1	inactive
COc1cccc(OC)c1OCCNCC1COc2ccccc2O1 (stereo unspecified)	inactive
COc1cc(C(O)CO)ccc1OS(=O)(=O)O (stereo unspecified)	inactive
CCCCCCCCCCCCCCCCCCNC(=O)OCC(COP(=O)([O-])OCC[n+]1ccsc1)OC (stereo unspecified)	inactive
N[C@@H](CC(=O)O)C(=O)O	inactive
CN1CCc2cc(O)c(O)cc2C(c2ccccc2)C1 (stereo unspecified)	inactive

System: not listed separately
Assay: Counterscreen for APE1 Inhibitors: Fluorescent Dye Displacement Validation Assay (AID 1707)
Details: fluorescent dye displacement from DNA; series mostly up to 57.1 µM
Method in brief: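 Signal: ThO fluorescence (ex 480 nm/em 540 nm) on binding 50 nM dsDNA; displacement by test compound reduces it. Conditions: 250 nM dye, 50 mM Tris-HCl pH7.5, 2 mM MgCl2, 50mM NaCl, 0.01% Tween-20.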

Structure (SMILES)	Potency
O=c1[nH]c2cc(Cl)c(Cl)cc2[nH]c1=O	inactive
Oc1ccc(C2CNCc3sccc32)cc1O (stereo unspecified)	inactive
O=S(=O)(c1cccc2c(I)cccc12)N1CCCNCC1	inactive
C=CC(N)CCC(=O)O (stereo unspecified)	inactive
O=C(c1cc(O)c(O)c([N+](=O)[O-])c1)c1ccccc1F	inactive
NC(CCCP(=O)(O)O)C(=O)O (stereo unspecified)	inactive
Fc1cccc(/C=N/N=C/c2cccc(F)c2)c1	inactive
Cn1c(=O)c2[nH]c(-c3ccccc3)nc2n(C)c1=O	inactive
CN1C2CCC1CC(OC(=O)C(O)c1ccccc1)C2 (stereo unspecified)	inactive
O=c1[nH]c2ccccc2n1CCCN1CCN(C(c2ccccc2)c2ccccc2)CC1	inactive
CCCCCCCCCCCCCCCCCC(=O)NCC(COP(=O)([O-])OCC[N+](C)(C)C)OCC (stereo unspecified)	inactive
COc1cc2nc(N3CCN(C(=O)OCc4ccccc4)C(C(=O)NC(C)(C)C)C3)nc(N)c2cc1OC (stereo unspecified)	inactive
O=C(O)c1cc(=O)c2c(Cl)cc(Cl)cc2[nH]1	inactive
NCCSSCCN	inactive
CCCN(CC1CC1)c1nc(C)nc(Nc2c(Cl)cc(Cl)cc2Cl)c1Cl	inactive
OC[C@H]1O[C@@H](n2cnc3c(NC4CCCCC4)ncnc32)[C@H](O)[C@@H]1O	inactive
CN1CCC[C@H]1c1cccnc1	inactive
COc1cccc(OC)c1OCCNCC1COc2ccccc2O1 (stereo unspecified)	inactive
COc1cc(C(O)CO)ccc1OS(=O)(=O)O (stereo unspecified)	inactive
CCCCCCCCCCCCCCCCCCNC(=O)OCC(COP(=O)([O-])OCC[n+]1ccsc1)OC (stereo unspecified)	inactive
N[C@@H](CC(=O)O)C(=O)O	inactive
CN1CCc2cc(O)c(O)cc2C(c2ccccc2)C1 (stereo unspecified)	inactive

Target: Endonuclease 4 (Escherichia coli (strain K12)) (UniProt P0A6C1)
Assay: Counterscreen for APE1 Inhibitors: qHTS Validation Assay for Inhibitors of Endonuclease IV (AID 1708)
Details: E. coli endonuclease IV, DNA cleavage fluorescence; series mostly up to 57.1 µM
Method in brief: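 Incision of a double-stranded 50 nM TAMRA/BHQ-2 abasic substrate was followed kinetically (525/598 nm, reads every 60 s) after 15 min enzyme–compound preincubation with 2 nM EndoIV in pH 7.5 Tris buffer with MgCl2, DTT and Tween-20; concentration-response format.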

Structure (SMILES)	Potency
O=c1[nH]c2cc(Cl)c(Cl)cc2[nH]c1=O	inactive
Oc1ccc(C2CNCc3sccc32)cc1O (stereo unspecified)	inactive
O=S(=O)(c1cccc2c(I)cccc12)N1CCCNCC1	inactive
C=CC(N)CCC(=O)O (stereo unspecified)	inactive
O=C(c1cc(O)c(O)c([N+](=O)[O-])c1)c1ccccc1F	inactive
NC(CCCP(=O)(O)O)C(=O)O (stereo unspecified)	inactive
Fc1cccc(/C=N/N=C/c2cccc(F)c2)c1	inactive
Cn1c(=O)c2[nH]c(-c3ccccc3)nc2n(C)c1=O	inactive
CN1C2CCC1CC(OC(=O)C(O)c1ccccc1)C2 (stereo unspecified)	inactive
O=c1[nH]c2ccccc2n1CCCN1CCN(C(c2ccccc2)c2ccccc2)CC1	inactive
CCCCCCCCCCCCCCCCCC(=O)NCC(COP(=O)([O-])OCC[N+](C)(C)C)OCC (stereo unspecified)	inactive
COc1cc2nc(N3CCN(C(=O)OCc4ccccc4)C(C(=O)NC(C)(C)C)C3)nc(N)c2cc1OC (stereo unspecified)	inactive
O=C(O)c1cc(=O)c2c(Cl)cc(Cl)cc2[nH]1	inactive
NCCSSCCN	inactive
CCCN(CC1CC1)c1nc(C)nc(Nc2c(Cl)cc(Cl)cc2Cl)c1Cl	inactive
OC[C@H]1O[C@@H](n2cnc3c(NC4CCCCC4)ncnc32)[C@H](O)[C@@H]1O	inactive
CN1CCC[C@H]1c1cccnc1	inactive
COc1cccc(OC)c1OCCNCC1COc2ccccc2O1 (stereo unspecified)	inactive
COc1cc(C(O)CO)ccc1OS(=O)(=O)O (stereo unspecified)	inactive
CCCCCCCCCCCCCCCCCCNC(=O)OCC(COP(=O)([O-])OCC[n+]1ccsc1)OC (stereo unspecified)	inactive
N[C@@H](CC(=O)O)C(=O)O	inactive
CN1CCc2cc(O)c(O)cc2C(c2ccccc2)C1 (stereo unspecified)	inactive

— PubChem BioAssay (NCATS)
